PubChem BioAssay AID743060 (The Scripps Research Institute Molecular Screening Center, 2013)
Several values for one entry are separate records, joined by “and”; a condition that tells them apart may be missing. Identical values can stand only once.

test: T. brucei methionyl-tRNA synthetase enzyme inhibition – biochemical, radioactivity, round 1, late-stage follow-up (AID 743060); conditions: purified enzyme, radiolabel aminoacylation, scintillation, 2 h; at 10 µM; stronger effect = higher value

Compared with `O=C(CC=NOCc1ccc([N+](=O)[O-])cc1)Nc1ccc(Br)cc1`, `O=C(CC=NOCc1ccc([N+](=O)[O-])cc1)Nc1ccc(Cl)cc1` is higher in inhibition: 84.7% for the first, 86.5% for the second.

Compared with `Cc1ccc2[nH]c3nc(SCC(=O)Nc4ccc(C(F)(F)F)cc4)nnc3c2c1`, `COc1ccccc1NC(=O)CSc1nnc2c(n1)[nH]c1ccc(C)cc12` is lower in inhibition: 15.1% for the first, 14.5% for the second.

Going from `COCCc1nc2ccc(C(=O)NCCc3nc4ccc(OC)cc4[nH]3)cc2o1` to `Cc1ccc(C(=O)NCCc2nc3ccccc3[nH]2)cc1[N+](=O)[O-]`, the inhibition rises from -2.59% to 86.4%.

Going from `COc1ccc(OCC(O)CNC(=O)Nc2ccc(Cl)cc2)cc1` (stereo not given) to `COc1ccc(CCN(C(=S)Nc2ccccc2)C2CC(=O)N(c3ccc(Cl)cc3)C2=O)cc1` (stereo not given), the inhibition rises from 61.9% to 99.4%.

Going from `O=C(Cn1cc(C(=O)c2ccccc2)c2ccccc21)Nc1cccc(C(F)(F)F)c1` to `O=C(Cn1cc(C(=O)c2ccco2)c2ccccc21)Nc1cccc(C(F)(F)F)c1`, the inhibition rises from 65.9% to 89%.

Going from `O=C(CN1CCSC1=NCc1ccccc1)c1ccc(Cl)c(Cl)c1` to `O=C(CSc1nnc2c(n1)[nH]c1ccc(Br)cc12)NCc1ccccc1`, the inhibition rises from 28% to 59.7%.

First: O=C(Cn1cc(C(=O)C2CC2)c2ccccc21)Nc1cccc(C(F)(F)F)c1
Second: CC(=O)c1cn(CC(=O)Nc2cccc(C(F)(F)F)c2)c2ccccc12
The inhibition of the first is lower: 31.3% for the first, 39.3% for the second.

Compared with `CC(=O)c1c[nH]c(C(=O)NCc2cccc(C(F)(F)F)c2)c1`, `CC(CC(=O)Nc1cccc(Br)c1)=NNC(=O)c1ccc(O)cc1O` is lower in inhibition: 92.7% for the first, 90.5% for the second.

Compared with `COc1ccccc1NS(=O)(=O)c1cccc(NC(=O)Nc2ccccc2)c1`, `COc1cccc(NC(=O)C2CC(=O)n3c(nc4ccccc43)N2)c1` (stereo not given) is lower in inhibition: 95.1% for the first, 31.5% for the second.

Going from `O=C(NCc1nc2ccccc2[nH]1)C1=C[C@H](C2CC2)C[C@H](OCc2ccc(CO)cc2)O1` to `O=C(NCc1nc2ccccc2[nH]1)C1=C[C@H](c2ccccc2)C[C@H](OCc2ccc(CO)cc2)O1`, the inhibition rises from 56.9% to 61.8%.

Compared with `CNC(=S)N(CCc1ccccc1)C1CC(=O)N(c2ccc(Br)cc2)C1=O` (stereo not given), `O=C(NCc1nc2ccccc2[nH]1)C1=C[C@@H](c2ccc(Br)cc2)C[C@@H](OCCCCO)O1` is higher in inhibition: 99.7% for the first, 99.9% for the second.

Going from `Cc1cccc2[nH]c(CCN(C)C(=O)c3cccc(C4CCNC4)c3)nc12` (stereo not given) to `CCc1ccc2[nH]c3nc(SCC(=O)NCc4cccc(OC)c4)nnc3c2c1`, the inhibition rises from -14.3% to 0.65%.

Going from `O=C(NCc1nc2ccccc2[nH]1)C1=C[C@H](c2ccc3c(c2)OCO3)C[C@H](OCCCCO)O1` to `O=C(NCc1nc2ccccc2[nH]1)C1=C[C@@H](c2ccccc2)C[C@@H](OCc2ccc(CO)cc2)O1`, the inhibition rises from 79.4% to 94.3%.

First: CC(C)OCCCN1CC(=O)N2C(c3cccc([N+](=O)[O-])c3)c3[nH]c4ccccc4c3C[C@H]2C1=O (stereo not given in full)
Second: CCN(CC)C(=O)C(=O)c1cn(CC(=O)N2CCCc3ccccc32)c2ccccc12
The inhibition of the first is higher: 93.1% for the first, -17.2% for the second.

Compared with `CCO[C@H]1OC(C(=O)NCc2nc3ccccc3[nH]2)=C[C@@H](c2ccc(Br)cc2)[C@@H]1CCCO`, `Clc1ccc(OCCSCc2nc3ccccc3[nH]2)cc1` is lower in inhibition: 81.6% for the first, 44.8% for the second.

First: O=C(Cn1cc(C(=O)C(=O)N2CCCC2)c2ccccc21)Nc1ccccc1
Second: O=C(Cn1cc(C(=O)C(=O)N2CCOCC2)c2ccccc21)NCC1CCCO1 (stereo not given)
The inhibition of the first is higher: 9.2% for the first, 1.28% for the second.

Compared with `CCc1ccc2c(c1)c1nnc(SCC(=O)Nc3ccc4c(c3)OCO4)nc1n2C`, `Brc1cnc2nc(SCc3nc4ccccc4[nH]3)[nH]c2c1` is higher in inhibition: -8.11% for the first, 84.9% for the second.

With `O=C(Nc1ccc(F)c(Cl)c1)C1CC(=O)n2c(nc3ccccc32)N1` (stereo not given) the inhibition was 90.3% and 93.6%.
